Bioassay records deposited in PubChem by National Center for Advancing Translational Sciences (NCATS).
Rows were chosen to be rich in hits. Some 7.3% of all compounds tested hit in one or more screens of this group.
FLuc modulator: qHTS profiling assay for firefly luciferase inhibitor/activator using purifed enzyme and Km concentrations of substrates (counterscreen for miR-21 project); Potency, µM (titrated, usually from 57.5 µM), hits mostly inhibitors; hit rate 6.9% among 360,000; purified FLuc, Km substrates, luminescence inhibition; Luciferin 4-monooxygenase (Photinus pyralis), P08659; note: nearly all actives have a fitted effect of over 55% in size
Target sequence (P08659 whole entry, looked up): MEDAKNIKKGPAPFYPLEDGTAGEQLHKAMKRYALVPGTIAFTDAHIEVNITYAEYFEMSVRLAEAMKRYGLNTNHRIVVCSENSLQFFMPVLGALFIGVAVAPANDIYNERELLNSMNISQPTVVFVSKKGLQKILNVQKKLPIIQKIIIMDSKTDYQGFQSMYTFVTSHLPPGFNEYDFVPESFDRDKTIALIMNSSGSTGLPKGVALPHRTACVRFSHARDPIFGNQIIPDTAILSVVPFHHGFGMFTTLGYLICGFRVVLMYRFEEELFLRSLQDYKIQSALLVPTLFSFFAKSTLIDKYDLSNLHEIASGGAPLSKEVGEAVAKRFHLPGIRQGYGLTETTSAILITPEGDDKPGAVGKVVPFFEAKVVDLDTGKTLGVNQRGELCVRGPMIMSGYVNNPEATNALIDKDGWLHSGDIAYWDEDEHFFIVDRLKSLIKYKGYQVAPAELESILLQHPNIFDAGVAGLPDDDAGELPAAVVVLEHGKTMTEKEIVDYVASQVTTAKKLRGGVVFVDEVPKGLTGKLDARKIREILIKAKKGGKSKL
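Purified P. pyralis luciferase, 10 nM final, with Km-level 10 uM D-luciferin and 10 uM ATP in 50 mM Tris acetate pH 7.5, 10 mM Mg acetate, 0.01% Tween-20, 0.05% BSA; 6-point qHTS titration about 60 µM downward; luminescence read.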
SMN2 splice enh: qHTS Assay for Enhancers of SMN2 Splice Variant Expression | HEK293 SMN2-luciferase splicing reporter, luminescence, 30-36 h | Potency, µM (titrated, usually from 46.1 µM), most hits filed as activators | hit rate 2.8% among 210,000 | AID 1458, 2008; note: nearly all actives have a fitted effect of over 55% in size
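qHTS luciferase splicing reporter: luminescence rises when SMN2 exon 7 is included in transfected HEK293 cells. Compound exposure lasted 30-36 h at 37C, with 4.5 mM final sodium butyrate as control, followed by a ONE-Glo read.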
ELG1 genotox: qHTS screen for small molecules that induce genotoxicity in human embryonic kidney (HEK293T) cells expressing luciferase-tagged ELG1; HEK293T ELG1-luciferase reporter, luminescence, 16 h; Potency, µM (series often up to 46 µM), usual class: activators; hit rate 1.3% among 330,000; note: nearly all actives have a fitted effect of over 60% in size
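HEK293T cells expressing luciferase-tagged ELG1 were exposed to compound or DMSO vehicle for 16 hr at 37 °C and 5% CO2. Luciferase activity was then measured with ONE-Glo after 30 min at room temperature.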
NPC1 promoter act: qHTS Assay for NPC1 Promoter Activators. Huh7 NPC1 promoter luciferase reporter, 24 h. Potency, µM (series often up to 9.22 µM), most hits filed as activators. hit rate 2.4% among 320,000; note: nearly all actives have a fitted effect of over 60% in size
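Readout is luciferase luminescence, reflecting NPC1 promoter activation in stably transfected Huh7 cells after 24 h compound exposure at 37 °C in reduced-serum medium with 10% FBS.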
KinaseGlo FLuc: Counterscreen for Luciferase (Kinase-Glo TM) Inhibition; Luciferin 4-monooxygenase (Photuris pensylvanica), Q27757; Kinase-Glo luciferase, ATP luminescence, 8 min; Potency, µM (titrated, usually from 38.3 µM), actives largely listed as inhibitors; hit rate 0.28% among 200,000; AID 1379, 2008; note: nearly all actives have a fitted effect of over 60% in size
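Compound is pinned into ATP-containing buffer (10 uM ATP, imidazole pH 7.2, 7 mM MgCl2). Kinase-Glo luciferase reagent is then added. Light output is recorded following an 8-min room-temperature incubation.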
Rab9 prom act: qHTS Assay for Rab9 Promoter Activators | Huh7 Rab9 promoter-luciferase reporter, luminescence, 24 h | Potency, µM (doses to about 9.22 µM), most hits filed as activators | hit rate 2.8% among 320,000 | AID 485297, 2010; note: nearly all actives have a fitted effect of over 60% in size
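Quantitative HTS format; Huh7 Rab9-luciferase reporter cells (1500/well) receive compound 2 h post-plating, incubate 24 h at 37 °C, then get luciferase reagent for 10 min before luminescence reading.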
Each line names hits and unclear results; the compound was inactive in the other large screens. Calls come from the whole dose curve; as a rule, active = well fitted curve in the direction sought with a large enough effect; inconclusive = small, poorly fitted or top-dose-only effect, or another doubt; inactive = no such curve, though single readings can be large; an effect the other way counts as inactive or inconclusive.

N#C/C(=C\c1ccc(OCc2ccc(Br)cc2)cc1)C(=O)Nc1cccc(C(=O)O)c1	ELG1 genotox inconclusive (no result: SMN2 splice enh, KinaseGlo FLuc)
Nc1ccc(C(=O)OCC(=O)N2CCOCC2)cc1[N+](=O)[O-]	FLuc modulator inconclusive, SMN2 splice enh 20µM, ELG1 genotox inconclusive, NPC1 promoter act inconclusive, Rab9 prom act inconclusive
O=C(Nc1nc(-c2ccc3c(c2)OCCO3)cs1)C1CCCC1	FLuc modulator 7.6µM, SMN2 splice enh 11µM, ELG1 genotox inconclusive, NPC1 promoter act inconclusive, Rab9 prom act 2.2µM
O=C(Cn1cc(SCc2cccc(Cl)c2)c2ccccc21)N1CCCCCC1	none (no result: SMN2 splice enh, ELG1 genotox, NPC1 promoter act, KinaseGlo FLuc, Rab9 prom act)
O=C(CN1CCc2ccccc21)Nc1ccc2c(c1)OCCCO2	FLuc modulator 12µM, ELG1 genotox inconclusive, NPC1 promoter act inconclusive, Rab9 prom act inconclusive (no result: SMN2 splice enh, KinaseGlo FLuc)
COc1ccc(/C=C2\N=C3CCCCCN3C2=O)cc1	FLuc modulator 15.1µM, SMN2 splice enh inconclusive, ELG1 genotox inconclusive
COc1ccc(C)cc1S(=O)(=O)Nc1cccnc1	none
Cc1nc2ccc(-c3nc4cc(N)ccc4o3)cc2[nH]1	FLuc modulator 1.9µM, SMN2 splice enh 2.8µM, ELG1 genotox inconclusive, NPC1 promoter act 0.4µM, Rab9 prom act 0.4µM
COc1ccc(-c2nn(-c3ccccc3)cc2/C=N/Nc2cccc(C(=O)O)c2)cc1	FLuc modulator 11µM, ELG1 genotox inconclusive, NPC1 promoter act inconclusive, Rab9 prom act inconclusive
O=C(NCCc1ccc2c(c1)OCCO2)c1ccccn1	FLuc modulator 12µM, ELG1 genotox inconclusive, NPC1 promoter act 2.2µM, Rab9 prom act 2µM (no result: SMN2 splice enh, KinaseGlo FLuc)
O=C(NCCCn1ccnc1)/C(=C/c1ccco1)NC(=O)c1cccs1	none
CCOC(=O)c1cnc(SCc2ccc(C)cc2)nc1N	FLuc modulator 17µM, SMN2 splice enh 11µM, ELG1 genotox 23µM, NPC1 promoter act inconclusive
O=C(Nc1ccc2nc(SCC(=O)N3CCCC3)sc2c1)c1ccccc1F	FLuc modulator 24µM (no result: SMN2 splice enh, ELG1 genotox, NPC1 promoter act, KinaseGlo FLuc, Rab9 prom act)
COc1ccc(C(=O)Sc2ccc(C)cc2)cc1OC	FLuc modulator 6.75µM
Cn1nnnc1SCCNC(=O)C1CCC(=O)N(Cc2ccccc2F)C1 (stereo not drawn)	none (no result: SMN2 splice enh, KinaseGlo FLuc)
Cc1ccc(OCCOC(=O)c2cc(S(=O)(=O)N3CCCCC3)ccc2N2CCOCC2)cc1	none (no result: SMN2 splice enh, KinaseGlo FLuc)
CC(C)C(=O)Nc1cccc(-c2nc3ncccc3o2)c1	none (no result: SMN2 splice enh, KinaseGlo FLuc)
O=C(Nc1cc(C(F)(F)F)ccc1N1CCOCC1)c1ccc(Cl)nc1	none
CCCC(=O)Nc1ccc2c(c1)Cc1ccccc1-2	FLuc modulator 9.5µM, ELG1 genotox inconclusive, NPC1 promoter act 1.8µM, Rab9 prom act 2.5µM (no result: SMN2 splice enh, KinaseGlo FLuc)
CCOC(=O)c1cnc(NCc2ccccc2)nc1C	FLuc modulator inconclusive, ELG1 genotox 15µM, Rab9 prom act inconclusive
O=C(Nc1cc(S(=O)(=O)N2CCOCC2)ccc1N1CCOCC1)c1ccc(Cl)nc1	none (no result: SMN2 splice enh, KinaseGlo FLuc)
O=C(COC(=O)COc1ccc(Br)cc1)NC1CCCC1	none (no result: FLuc modulator, SMN2 splice enh, NPC1 promoter act, KinaseGlo FLuc, Rab9 prom act)
Clc1cccc(/C=N/Nc2nnc(Cl)c3ccccc23)c1	FLuc modulator inconclusive, NPC1 promoter act inconclusive
Cc1cc2cc(CN(Cc3ccco3)S(=O)(=O)c3c(C)ccc4nsnc34)c(=O)[nH]c2cc1C	none
CC1=NN(C(N)=S)C(=O)C1N=Nc1cccc(Cl)c1 (stereo not drawn)	FLuc modulator 17µM, ELG1 genotox inconclusive, NPC1 promoter act inconclusive, Rab9 prom act inconclusive (no result: SMN2 splice enh, KinaseGlo FLuc)
c1ccc(-n2ncc3c(NCCCN4CCOCC4)ncnc32)cc1	FLuc modulator 23.9µM, SMN2 splice enh inconclusive, ELG1 genotox inconclusive, NPC1 promoter act 3.16µM, Rab9 prom act 3.98µM
Cc1sc2nc(-c3ccccc3)oc(=O)c2c1C	FLuc modulator 5.36µM (no result: SMN2 splice enh, KinaseGlo FLuc)
C=C(C)Cn1cnc2cc(C)c(C)cc21	none
CC(C)(C)c1ccc(-c2nnc(N)o2)cc1	FLuc modulator 6µM, ELG1 genotox inconclusive, NPC1 promoter act 2.8µM, Rab9 prom act 2.8µM (no result: SMN2 splice enh, KinaseGlo FLuc)
O=C(N/N=C/c1oc(O)c2ccccc12)c1ccccc1O	FLuc modulator 11µM
C/C(=N\NC(=O)c1nnn(-c2nonc2N)c1-c1ccccc1)c1ccccc1O	none (no result: SMN2 splice enh, KinaseGlo FLuc)
CC1=CC2CC1C1C(=O)N(c3ccc(S(=O)(=O)Nc4nc(C)cc(C)n4)cc3)C(=O)C21 (stereo not drawn)	none
C=C(C)COc1ccc(-c2[nH]ncc2-c2ccc(Br)cc2)c(O)c1	none
N#C/C(=C\c1ccc(F)cc1)c1nc(-c2ccco2)cs1	FLuc modulator 2.69µM, ELG1 genotox inconclusive, NPC1 promoter act inconclusive, Rab9 prom act inconclusive
CC(/C=N/NC(=O)c1cccnc1)=C\c1ccco1	SMN2 splice enh inconclusive, Rab9 prom act inconclusive
O=C(Sc1ccc(Cl)cc1)c1cccc(Cn2cc(C(F)(F)F)ccc2=O)c1	none (no result: SMN2 splice enh, KinaseGlo FLuc)
Cc1cccc(NC(=O)c2ccc(N(C)C3CCCCC3)c([N+](=O)[O-])c2)n1	FLuc modulator 11µM
CSc1nc(N)nc(-c2cccs2)c1C#N	FLuc modulator inconclusive
O=C(Nc1ccc2c(c1)OCO2)c1ccccn1	FLuc modulator 9.5µM, ELG1 genotox inconclusive, NPC1 promoter act 1.8µM, Rab9 prom act 1.4µM (no result: SMN2 splice enh, KinaseGlo FLuc)
C=CCN(C(=O)c1oc2c(Cl)cc(C)cc2c1C)C1CCS(=O)(=O)C1 (stereo not drawn)	FLuc modulator 11µM, ELG1 genotox inconclusive, NPC1 promoter act 3.5µM, Rab9 prom act 3.5µM (no result: SMN2 splice enh, KinaseGlo FLuc)
Cc1cc(C(=O)COC(=O)Cc2ccc(Br)cc2)c(C)n1C	FLuc modulator inconclusive (no result: SMN2 splice enh, KinaseGlo FLuc)
CCCCC[C@@H]1C=C(C(=O)O)[C@H](c2ccc(Cl)cc2)N1S(=O)(=O)c1ccc(C)cc1	none (no result: FLuc modulator, SMN2 splice enh, NPC1 promoter act, KinaseGlo FLuc, Rab9 prom act)
COc1cc(NC(=O)NCC2CCN(Cc3ccccc3F)CC2)cc(OC)c1	none (no result: SMN2 splice enh, KinaseGlo FLuc)
CC(C)(C)OC(=O)N1CCC[C@H]1C(=O)NCC1CCC(C(=O)O)CC1 (stereo partly drawn)	none
